# High-throughput results as filed in PubChem.
# The full list was thinned out, with hits kept by preference.
# Choline anaer gr – blocks anaerobic gram-negative growth on choline; Gram-negative bacterium anaerobic choline minimal medium, absorbance growth; stronger effect = lower value; calls only; 55,000 compounds, 0.2% hits; AID 1963822; call rule not given here
# * hit, by the source's call; i = inactive; + = active, no number.
SMILES,Choline anaer gr
CCCNC(=O)N1CCC2(C1)C(=O)N(C)c1ccc(OC)cc12 (stereo unspecified),i
Cc1nc(-c2ccncc2)nc2c1CC(=O)N2CCN1CCN(C)CC1,i
O=C1C[C@@H]2OCC=C3CN4CC[C@]56c7ccccc7N1[C@H]5[C@H]2[C@H]3C[C@H]46,+
COc1ccccc1NC(=O)CCc1nc(C2=CCN(Cc3cccc(Cl)c3)CC2)no1,i
CCCCCCCCCCCCCCCC(=O)OC[C@H](COP(=O)([O-])OCC[N+](C)(C)C)OC(C)=O,i
O=C(NCc1ccccc1)N1Cc2ccccc2-n2cccc2C1c1ccc(Cl)cc1 (stereo unspecified),i
CN1CCN(c2nc3ccccc3nc2Cl)CC1,i
Fc1ccc(C(OCCN2CCN(CCCc3ccccc3)CC2)c2ccc(F)cc2)cc1,i
CN1CCc2cccc(Cl)c2CC1,+
CCCCCCCCCCCCCCCCOC[C@H](COP(=O)([O-])OCC[N+](C)(C)C)OC(C)=O,i
